According to the supplement of paper PMC4466140:

B1: unnamed (peptide)
chain: PPIPIVPSSPAPPLP
B2: unnamed (peptide)
chain: ATKSASPTLPTRRSR

biological target: SpBzz1-D2; experiment: SPOT peptide array binding signal intensity (averaged, normalized) (arbitrary units (background-subtracted, floor 0; scale differs between SH3 domains)); higher = stronger binding of the SH3 domain to the peptide
Method in brief: (§1)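 GST-fused SH3 domains, from four yeast species, were produced in E. coli BL21(DE3) and captured on glutathione Sepharose. Membranes of cellulose carrying synthetic 15-mer peptides, in which cysteines had been replaced by serines, were exposed to each domain at 10 μg/ml overnight at 4°C in TBS-based blocking buffer. After anti-GST antibody, an HRP anti-mouse secondary and luminol, spots were imaged and quantified using Genespotter. Binding signal is normalized and background-subtracted spot intensity, averaged over replicates, in arbitrary units that differ between domains.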

Row | Binder | SPOT peptide array binding signal intensity
1 | B1 | ≤ 0
2 | B2 | 1

biological target: SpCyk3; experiment: as above
Method in brief: as §1

Row | Binder | SPOT peptide array binding signal intensity
3 | B1 | ≤ 0
4 | B2 | 3

biological target: SpHof1; experiment: as above
Method in brief: as §1

Row | Binder | SPOT peptide array binding signal intensity
5 | B1 | ≤ 0
6 | B2 | 732

biological target: SpHof1-2; experiment: as above
Method in brief: as §1

Row | Binder | SPOT peptide array binding signal intensity
7 | B1 | ≤ 0
8 | B2 | 83

biological target: SpHof1-3; experiment: as above
Method in brief: as §1

Row | Binder | SPOT peptide array binding signal intensity
9 | B1 | ≤ 0
10 | B2 | 110

biological target: SpHse1; experiment: as above
Method in brief: as §1

Row | Binder | SPOT peptide array binding signal intensity
11 | B1 | 26.8
12 | B2 | 77

biological target: SpLsb1; experiment: as above
Method in brief: as §1

Row | Binder | SPOT peptide array binding signal intensity
13 | B1 | ≤ 0
14 | B2 | 90

biological target: SpLsb4; experiment: as above
Method in brief: as §1

Row | Binder | SPOT peptide array binding signal intensity
15 | B1 | ≤ 0
16 | B2 | 7440

biological target: SpMyo1; experiment: as above
Method in brief: as §1

Row | Binder | SPOT peptide array binding signal intensity
17 | B1 | 1080
18 | B2 | 46.8

biological target: SpNbp2; experiment: as above
Method in brief: as §1

Row | Binder | SPOT peptide array binding signal intensity
19 | B1 | ≤ 0
20 | B2 | 21.5

biological target: SpPex13; experiment: as above
Method in brief: as §1

Row | Binder | SPOT peptide array binding signal intensity
21 | B1 | ≤ 0
22 | B2 | 17

biological target: SpRvs167; experiment: as above
Method in brief: as §1

Row | Binder | SPOT peptide array binding signal intensity
23 | B1 | ≤ 0
24 | B2 | 2470

biological target: SpSla1-D1-D2; experiment: as above
Method in brief: as §1

Row | Binder | SPOT peptide array binding signal intensity
25 | B1 | ≤ 0
26 | B2 | 334

biological target: SpSla1-D3; experiment: as above
Method in brief: as §1

Row | Binder | SPOT peptide array binding signal intensity
27 | B1 | ≤ 0
28 | B2 | ≤ 0

biological target: AgAbp1; experiment: as above
Method in brief: as §1

Row | Binder | SPOT peptide array binding signal intensity
29 | B2 | 938

biological target: AgBbc1; experiment: as above
Method in brief: as §1

Row | Binder | SPOT peptide array binding signal intensity
30 | B2 | 899

biological target: AgBem1-D1; experiment: as above
Method in brief: as §1

Row | Binder | SPOT peptide array binding signal intensity
31 | B2 | 133

biological target: AgBzz1-D1; experiment: as above
Method in brief: as §1

Row | Binder | SPOT peptide array binding signal intensity
32 | B2 | 99.5

biological target: AgBzz1-D2; experiment: as above
Method in brief: as §1

Row | Binder | SPOT peptide array binding signal intensity
33 | B2 | 45

biological target: AgCyk3; experiment: as above
Method in brief: as §1

Row | Binder | SPOT peptide array binding signal intensity
34 | B2 | 2

biological target: AgFus1; experiment: as above
Method in brief: as §1

Row | Binder | SPOT peptide array binding signal intensity
35 | B2 | 28

biological target: AgHof1; experiment: as above
Method in brief: as §1

Row | Binder | SPOT peptide array binding signal intensity
36 | B2 | 180

biological target: AgHse1; experiment: as above
Method in brief: as §1

Row | Binder | SPOT peptide array binding signal intensity
37 | B2 | 114

biological target: AgLsb1; experiment: as above
Method in brief: as §1

Row | Binder | SPOT peptide array binding signal intensity
38 | B2 | 18.5

biological target: AgLsb4; experiment: as above
Method in brief: as §1

Row | Binder | SPOT peptide array binding signal intensity
39 | B2 | 1800

biological target: AgMyo5; experiment: as above
Method in brief: as §1

Row | Binder | SPOT peptide array binding signal intensity
40 | B2 | 5.5

biological target: AgNbp2; experiment: as above
Method in brief: as §1

Row | Binder | SPOT peptide array binding signal intensity
41 | B2 | 39.5

biological target: AgRvs167; experiment: as above
Method in brief: as §1

Row | Binder | SPOT peptide array binding signal intensity
42 | B2 | 192

biological target: AgSho1; experiment: as above
Method in brief: as §1

Row | Binder | SPOT peptide array binding signal intensity
43 | B2 | ≤ 0

biological target: AgSla1-D1-D2; experiment: as above
Method in brief: as §1

Row | Binder | SPOT peptide array binding signal intensity
44 | B2 | 74.5

biological target: AgSla1-D3; experiment: as above
Method in brief: as §1

Row | Binder | SPOT peptide array binding signal intensity
45 | B2 | 11.8

biological target: CaAbp1-D1; experiment: as above
Method in brief: as §1

Row | Binder | SPOT peptide array binding signal intensity
46 | B2 | 434

biological target: CaAbp1-D2; experiment: as above
Method in brief: as §1

Row | Binder | SPOT peptide array binding signal intensity
47 | B2 | 1090

biological target: CaBbc1; experiment: as above
Method in brief: as §1

Row | Binder | SPOT peptide array binding signal intensity
48 | B2 | 986

biological target: CaBem1-D1; experiment: as above
Method in brief: as §1

Row | Binder | SPOT peptide array binding signal intensity
49 | B2 | 51

biological target: CaBzz1-D1; experiment: as above
Method in brief: as §1

Row | Binder | SPOT peptide array binding signal intensity
50 | B2 | 223

biological target: CaBzz1-D2; experiment: as above
Method in brief: as §1

Row | Binder | SPOT peptide array binding signal intensity
51 | B2 | 195

biological target: CaCyk3; experiment: as above
Method in brief: as §1

Row | Binder | SPOT peptide array binding signal intensity
52 | B2 | 56

biological target: CaFus1; experiment: as above
Method in brief: as §1

Row | Binder | SPOT peptide array binding signal intensity
53 | B2 | 35

biological target: CaHof1; experiment: as above
Method in brief: as §1

Row | Binder | SPOT peptide array binding signal intensity
54 | B2 | 4

biological target: CaHse1; experiment: as above
Method in brief: as §1

Row | Binder | SPOT peptide array binding signal intensity
55 | B2 | 8.75

biological target: CaLsb1; experiment: as above
Method in brief: as §1

Row | Binder | SPOT peptide array binding signal intensity
56 | B2 | 0.75

biological target: CaLsb4; experiment: as above
Method in brief: as §1

Row | Binder | SPOT peptide array binding signal intensity
57 | B2 | 6350

biological target: CaMyo5; experiment: as above
Method in brief: as §1

Row | Binder | SPOT peptide array binding signal intensity
58 | B2 | 6

biological target: CaNbp2; experiment: as above
Method in brief: as §1

Row | Binder | SPOT peptide array binding signal intensity
59 | B2 | 77

biological target: CaRvs167; experiment: as above
Method in brief: as §1

Row | Binder | SPOT peptide array binding signal intensity
60 | B2 | 607

biological target: CaRvs167-3; experiment: as above
Method in brief: as §1

Row | Binder | SPOT peptide array binding signal intensity
61 | B2 | 9.25

biological target: CaSho1; experiment: as above
Method in brief: as §1

Row | Binder | SPOT peptide array binding signal intensity
62 | B2 | 23

biological target: CaSla1-D1-D2; experiment: as above
Method in brief: as §1

Row | Binder | SPOT peptide array binding signal intensity
63 | B2 | 1430

biological target: CaSla1-D3; experiment: as above
Method in brief: as §1

Row | Binder | SPOT peptide array binding signal intensity
64 | B2 | 1.75

biological target: ScAbp1; experiment: as above
Method in brief: as §1

Row | Binder | SPOT peptide array binding signal intensity
65 | B2 | 192

biological target: ScBbc1; experiment: as above
Method in brief: as §1

Row | Binder | SPOT peptide array binding signal intensity
66 | B2 | 405

biological target: ScBem1-D1; experiment: as above
Method in brief: as §1

Row | Binder | SPOT peptide array binding signal intensity
67 | B2 | 30

biological target: ScBzz1-D1; experiment: as above
Method in brief: as §1

Row | Binder | SPOT peptide array binding signal intensity
68 | B2 | 95

biological target: ScBzz1-D2; experiment: as above
Method in brief: as §1

Row | Binder | SPOT peptide array binding signal intensity
69 | B2 | 52

biological target: ScCyk3; experiment: as above
Method in brief: as §1

Row | Binder | SPOT peptide array binding signal intensity
70 | B2 | 32

biological target: ScFus1; experiment: as above
Method in brief: as §1

Row | Binder | SPOT peptide array binding signal intensity
71 | B2 | 14

biological target: ScHof1; experiment: as above
Method in brief: as §1

Row | Binder | SPOT peptide array binding signal intensity
72 | B2 | 3.5

biological target: ScHse1; experiment: as above
Method in brief: as §1

Row | Binder | SPOT peptide array binding signal intensity
73 | B2 | 172

biological target: ScLsb1; experiment: as above
Method in brief: as §1

Row | Binder | SPOT peptide array binding signal intensity
74 | B2 | 651

biological target: ScLsb2; experiment: as above
Method in brief: as §1

Row | Binder | SPOT peptide array binding signal intensity
75 | B2 | 13.5

biological target: ScLsb3; experiment: as above
Method in brief: as §1

Row | Binder | SPOT peptide array binding signal intensity
76 | B2 | 5480

biological target: ScLsb4; experiment: as above
Method in brief: as §1

Row | Binder | SPOT peptide array binding signal intensity
77 | B2 | 2750

biological target: ScMyo3; experiment: as above
Method in brief: as §1

Row | Binder | SPOT peptide array binding signal intensity
78 | B2 | 1.5

biological target: ScMyo5; experiment: as above
Method in brief: as §1

Row | Binder | SPOT peptide array binding signal intensity
79 | B2 | 5

biological target: ScNbp2; experiment: as above
Method in brief: as §1

Row | Binder | SPOT peptide array binding signal intensity
80 | B2 | 63.5

biological target: ScPex13; experiment: as above
Method in brief: as §1

Row | Binder | SPOT peptide array binding signal intensity
81 | B2 | 511

biological target: ScRvs167; experiment: as above
Method in brief: as §1

Row | Binder | SPOT peptide array binding signal intensity
82 | B2 | 1320

biological target: ScSho1; experiment: as above
Method in brief: as §1

Row | Binder | SPOT peptide array binding signal intensity
83 | B2 | 65.5

biological target: ScSla1-D1-D2; experiment: as above
Method in brief: as §1

Row | Binder | SPOT peptide array binding signal intensity
84 | B2 | 726

biological target: ScSla1-D3; experiment: as above
Method in brief: as §1

Row | Binder | SPOT peptide array binding signal intensity
85 | B2 | 25.8

biological target: SpAbp1-D1; experiment: as above
Method in brief: as §1

Row | Binder | SPOT peptide array binding signal intensity
86 | B2 | 356

biological target: SpBbc1; experiment: as above
Method in brief: as §1

Row | Binder | SPOT peptide array binding signal intensity
87 | B2 | 27

biological target: SpBzz1-D1; experiment: as above
Method in brief: as §1

Row | Binder | SPOT peptide array binding signal intensity
88 | B2 | 366
